Screening data as filed in PubChem BioAssay.
A selection: hits, their analogues and other compounds. The true share with any hit is near 10%.
JMJD2A Tudor inh = JMJD2A Tudor domain (human) inhibition; O75164; AlphaScreen JMJD2A-Tudor / H3K4me3 peptide binding; Potency, µM (titrated, usually from 114 µM), inactives show top-dose activity change, negative = inhibition, actives largely listed as inhibitors; 390,000 tested, 4.4% active; note: potency is the fitted concentration of half-maximal effect; % is set by controls: 0 for no effect and ±100 for the full control effect; nearly all actives have a fitted effect of over 50% in size
G9a block = blocks human histone lysine methyltransferase G9a; AID 504332; Potency, µM (series often up to 102 µM), for the others: at the top dose activity, negative = inhibition, usual class: inhibitors; 350,000 tested, 8.8% active; Q96KQ7; G9a H3K9 monomethylation, AlphaScreen, 2 h; note: potency is the fitted concentration of half-maximal effect; % is set by controls: 0 for no effect and ±100 for the full control effect; nearly all actives have a fitted effect of over 75% in size
Target sequence (Q96KQ7 913-1193 limits assumed): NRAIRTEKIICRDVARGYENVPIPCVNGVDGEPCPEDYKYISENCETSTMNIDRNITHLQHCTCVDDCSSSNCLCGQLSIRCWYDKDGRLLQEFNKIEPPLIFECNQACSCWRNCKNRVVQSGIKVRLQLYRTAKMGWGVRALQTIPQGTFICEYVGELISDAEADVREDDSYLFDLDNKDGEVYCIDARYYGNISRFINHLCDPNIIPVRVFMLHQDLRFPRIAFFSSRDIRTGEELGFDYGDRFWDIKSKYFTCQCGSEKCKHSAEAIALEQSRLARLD
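Compounds were preincubated with 20 nM G9a for 15 min, after which biotinylated H3K9 peptide (500 nM) and SAM (20 uM) started a 2 h room-temperature reaction. Monomethylated product was quantified by antibody-based AlphaScreen chemiluminescence.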
BAZ2B inh = inhibitors of human BAZ2B bromodomain; Q9UIF8; AlphaScreen BAZ2B-H3K14Ac peptide displacement; Potency, µM (doses to about 114 µM), inactives show top-dose activity change, negative = inhibition, most hits filed as inhibitors; 360,000 tested, 4.4% active; note: potency is the fitted concentration of half-maximal effect; % is set by controls: 0 for no effect and ±100 for the full control effect; nearly all actives have a fitted effect of over 60% in size
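In this displacement format the biotinylated H3(5-23) peptide acetylated at Lys14 serves as ligand at 50 nM, with BAZ2B at 50 nM in PBS pH 7.4 containing 0.01% Tween-20. Donor and acceptor beads are 10 ug/mL final.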
CtBP-E1A blk = inhibitors of CtBP/E1A interaction; AlphaScreen GST-E1A/His-CtBP binding, 1536-well; stronger effect = lower value; activity change, % (test concentration not listed); 340,000 tested, 0.49% active; AID 651724; in the data active = activity change below about -65%; inconclusive = mostly about -30% to -63%; note: % is set by controls: 0 for no effect and ±100 for the full control effect
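Steps: dispense buffer (Tris pH 8.0, NaCl 300 mM, TCEP 1 mM, BSA, Tween 20); add 5X protein mix (GST-E1A, His-CtBP, 125 nM each); pin 23 nL compound; 2 h at 37 °C, dark; add 5X beads (50 ug/mL); 1 h; read.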
HP1b binding inh = blocks HP1-beta chromodomain binding to methylated histone tails; AlphaScreen HP1-beta / biotin-H3K9me3 peptide binding; 390,000 tested, 0.56% active; Potency, µM (titrated, usually from 114 µM), without a hit: at the top dose activity change, negative = inhibition, most hits filed as inhibitors; note: potency is the fitted concentration of half-maximal effect; nearly all actives have a fitted effect of over 70% in size
Target sequence (P83916 whole entry, looked up): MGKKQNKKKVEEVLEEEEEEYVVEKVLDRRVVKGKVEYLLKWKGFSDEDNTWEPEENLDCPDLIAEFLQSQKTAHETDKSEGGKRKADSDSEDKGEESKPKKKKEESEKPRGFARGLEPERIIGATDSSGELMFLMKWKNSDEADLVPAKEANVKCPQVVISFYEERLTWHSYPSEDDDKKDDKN
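Compound inhibition of the preformed complex between 50 nM HP1-beta and 50 nM biotinylated H3K9me3 peptide was read by AlphaScreen. Buffer was PBS pH 7.4 with 0.01% Tween-20. Incubations ran 30 min at room temperature, with 10 ug/mL donor/acceptor beads.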
Six1-Eya2 blk = inhibitors of human Six1/Eya2 interaction | 360,000 tested, 0.56% active | AID 651725 | activity change, % (test concentration not listed) | AlphaScreen GST-Six1/His-Eya2 binding, biochemical; stronger effect = lower value; in the data active = activity change below about -65%; inconclusive = mostly about -30% to -63%; note: % is set by controls: 0 for no effect and ±100 for the full control effect
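Six1/Eya2 binding was read as AlphaScreen signal after compounds were pinned into GST-Six1 plus His-tagged Eya2 (5X stock 250/500 nM) in pH 8.0 Tris/NaCl/TCEP buffer, beads added, then incubated 1 h, 37 C, dark.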
* marks the source's active call; other numbers are inactive results; ? = inconclusive; / = not tested or not shown; [ ] = remark or other dose. Unless noted, calls come from the whole dose curve; as a rule, active = well fitted inhibition curve with a large enough effect; inconclusive = small, poorly fitted or top-dose-only effect; inactive = no such curve, though single readings can be large or run the other way.

SMILES	JMJD2A Tudor inh	G9a block	BAZ2B inh	CtBP-E1A blk	HP1b binding inh	Six1-Eya2 blk
COc1cc(C)c(N)cc1C(C)C	?	?	?	-6	?	-12
CCOC(=O)C1CCCN(Cc2nc(N)nc(Nc3ccc(OC)cc3)n2)C1 (configuration not stated)	20µM*	-8%[12.7 µM]	?	-6	-22%	-4
CC(C)CCn1c(O)c(N=NC(=O)Cn2ccc(C(F)(F)F)n2)c2ccccc21	50µM*	-9%[59 µM]	3%	-8	4%	-6
CC(=O)Nc1ccc(SC(C)C(=O)NC(N)=O)cc1 (configuration not stated)	-8%	40µM*	-1%	-1	26%	6
Cc1ccc(C(C)C)c(OCC(=O)Nc2ccc(S(=O)(=O)Nc3onc(C)c3C)cc2)c1	-28%	-15%[59 µM]	56µM*	/	0%	/
CCN(CC)CCCn1c(=S)[nH]c2ncccc2c1=O	8.9µM*	50µM*	-9%	-19	?	-8
COc1cccc(NC(=O)CN2C(=O)CC(c3ccco3)Sc3ccccc32)c1 (configuration not stated)	?	?	?	/	-9%	/
CCn1c(=S)sc2c(=O)n(-c3ccccc3)c(=S)[nH]c21	-18%	10µM*	-1%	-2	3%	-3
CCCOC(=O)N1CCN(/[N+]([O-])=N/Oc2ccc([N+](=O)[O-])cc2[N+](=O)[O-])CC1	?	/	/	/	3%	/
Cc1ccc(C)c(N2CCN(C(c3ccccc3)c3nnnn3C(C)(C)C)CC2)c1 (configuration not stated)	/	/	/	-12	/	-7
O=C(N/N=C/c1ccccn1)c1ccc([N+](=O)[O-])cc1	-17%	-32%	-38%	-22	29%	-12
Cc1nc(NC(=O)CCc2ccccc2)sc1C	-28%	10µM*	?	0	?	-12
Cc1ccccc1-n1c(C)cc(/C=N/Nc2ccc([N+](=O)[O-])cn2)c1C	-14%	?	-33%	-6	42%	-9
O=C(O)c1ccccc1C(=O)NCc1ccc2c(c1)OCO2	32µM*	0%	-8%	/	?	12
CCC(CC)NC(=O)CSc1ccc(S(=O)(=O)N2CCCCC2)cn1	-5%	50µM*	50%	-23	28%	9
Cc1ccc2c(c1)c1c3n2CCN(C(=O)c2ccc(C(F)(F)F)cc2)C3CCC1 (configuration not stated)	?	?	28µM*	/	-7%	/
Nc1nc(CN2CCN(c3ccccn3)CC2)nc(Nc2ccc(F)cc2)n1	50µM*	?	50µM*	-25	22%	-14
CCOc1ccccc1NC1c2ccccc2C(=O)N1Cc1ccco1 (configuration not stated)	?	45µM*	?	-14	-8%	-4
CC1CC(C)(C)N(C(=O)CN2CCN(C)CC2)c2ccccc21 (configuration not stated)	20µM*	/	25µM*	-8	?	2
COc1ccc(N(C)S(=O)(=O)c2cccc(C(=O)N3CCN(c4ccccc4)CC3)c2)cc1	-20%	?	-25%	-5	5%	-9
CCOc1ccc(CN2CCNC(=O)C2CC(=O)N(C)C2CCCCC2)cc1 (configuration not stated)	-8%	18%[59 µM]	-9%	-5	27%	1
N#Cc1c(NC(=S)NC(=O)Cc2cccs2)sc2c1CCCCC2	?	-9%[59 µM]	50µM*	-29	-40%	-19
N#Cc1c(=O)c2nc(NCCCO)ncc2n2c(=O)c3ccccc3[nH]c12	56µM*	45µM*	13µM*	?	28%	?
CC1(NC(=O)CC[N+](C)(C)CCO)CS(=O)(=O)CC1S(=O)(=O)[O-] (configuration not stated)	/	?	50µM*	/	/	/
CCCCOC(=O)n1c(=O)oc2ccccc21	0%	7%[59 µM]	10%	-1	29%	0
SMILES	JMJD2A Tudor inh	G9a block	BAZ2B inh	CtBP-E1A blk	HP1b binding inh	Six1-Eya2 blk
Cc1cc(=O)[nH]c(/N=C(\N)Nc2ccc3c(c2)OCCO3)n1	-8%	22µM*	-24%	4	-18%	3
CCC(C)c1ccc(NC(=S)Nc2ccc(OC)cc2C)cc1 (configuration not stated)	-26%	4.5µM*	-5%	0	-22%	9
COc1ccc(NC(=O)C(NC(C)=O)C(=O)NCc2ccccc2)cc1 (configuration not stated)	9%	-27%[59 µM]	11%	7	20%	-8
O=C(NNc1cccc([N+](=O)[O-])c1)/C(=C\c1cccnc1)NC(=O)c1ccccc1	-8%	50µM*	-24%	/	24%	0
CC(=O)c1nnn(-c2nc(C#N)nc(N3CCOCC3)n2)c1C	-10%[57.1 µM]	/	/	/	21%[57 µM]	/
COC(=O)Nc1ccc(S(=O)(=O)N(CCO)CC(F)(F)C(F)F)cc1	9%[57.1 µM]	24%[59 µM]	-4%	3	34%	-2
COc1ccc(CC(N)c2csc(NC(=O)c3cccc(OC(F)(F)F)c3)n2)cc1 (configuration not stated)	/	/	/	-19	/	-10
S=c1[nH]nc(-c2ccco2)n1/N=C/c1c(Cl)cccc1Cl	?	0.4µM*	0%	/	51%	7
O=C(NNc1cccc(Cl)n1)Nc1ccc(Cl)cc1	8%	?	6%	1	36%	0
S=c1[nH]nc(-c2cccnc2)n1-c1ccccc1	7.9µM*	1.6µM*	-30%	7	21%	6
CCN(CC)S(=O)(=O)c1cccc(C(=O)N/N=C/c2ccccn2)c1	?	?	56µM*	-23	11%	-73*
COc1ccc(NC(=O)CSc2nc(-c3ccco3)cc(C(F)(F)F)n2)cc1Cl	-12%	2%[59 µM]	-5%	/	13%	/
O=C(NNC(=O)c1ccccc1-n1cccc1)c1ccc(Cl)cc1Cl	-15%	35%[0.501 µM]	-35%	-17	37%	-5
COc1ccc(O[C@H]2C=C[C@@H](c3ccccc3)O[C@@H]2CO/N=C(\C)CCC(=O)OC[C@H]2O[C@H](c3ccccc3)C=C[C@@H]2Oc2ccc(OC)cc2)cc1	/	45µM*	?	/	/	/
O=C(c1ccco1)N1CCN(c2ncnc3scc(-c4ccccc4)c23)CC1	-19%	15%[59 µM]	-13%	-6	-15%	-8
NS(=O)(=O)c1ccc(NC(=S)NC2CC2)cc1	-15%	10µM*	-26%	/	-11%	1
O=[N+]([O-])c1ccc(OCCOCCOc2ccc([N+](=O)[O-])cc2)cc1	-12%	-8%[59 µM]	-4%	/	13%	3
COc1ccccc1C(=O)NC(CCSC)C(=O)NCCCSc1ccccc1 (configuration not stated)	-34%	56µM*	?	-4	-12%	-13
Fc1ccc(C(Nc2ccccc2Cl)c2nnc(-c3ccccc3Cl)o2)cc1 (configuration not stated)	50%	94%[59 µM]	43%	/	92%	/
O=C(Cc1csc(N2CCOCC2)n1)N/N=C/c1ccc(O)c(O)c1O	10µM*	3.5µM*	/	?	16µM*	-73*
Cc1cc(NC(=O)CSc2nc(-c3cccnc3)ccc2C#N)no1	-18%[11.4 µM]	?	4%	-7	55%	-7
CCOc1cc(/C=C2\C(=N)N3N=C(S(=O)(=O)CC)SC3=NC2=O)ccc1OC(=O)c1ccco1	-5%	45µM*	?	/	28%	-26
